Data: PubChem BioAssay AID1117319 (Southern Research Institute, 2015)
The whole screen tested about 260,000 compounds, of which about 1,500 (0.58%) were called active. Not shown: some 5% with an inconclusive outcome.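 How the source made its calls: active means inhibition above a set limit at one or more doses, reproduced on every date tested; inconclusive means results disagree between test dates, or hit never tested in dose response; inactive means the rest.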 The list is a sample of the results. Entries with a potency or affinity are not part of this list.

Molecular target: Virion infectivity factor (Human immunodeficiency virus type 1 group M subtype B (isolate BH10)) + Virion infectivity factor (Human immunodeficiency virus type 1 group M subtype B (isolate BRU/LAI)) + Virion infectivity factor (Human immunodeficiency virus type 1 group M subtype B (isolate PCV12)) + Virion infectivity factor (Human immunodeficiency virus type 1 group M subtype B (isolate HXB2)) + DNA dC->dU-editing enzyme APOBEC-3G (Homo sapiens) (UniProt P69720+P69721+P69722+P69723+Q9HC16)
Test: inhibitors of Vif binding to APOBEC3G peptide, primary screen, biochemical, TR-FRET, GST-Vif 1-94, biotin-A3G peptide, dose response retest (AID 1117319);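 further: Vif residues 1-94 fused to GST binding biotinylated APOBEC3G peptide 110-148; 0% = full assay without inhibitor and 100% = GST in place of GST-Vif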
Conditions: hits give high values

inhibition, inactive:
O=C(Cc1c(F)cccc1Cl)N1CCN(S(=O)(=O)c2cccc(F)c2)CC1 -1.72%, O=C(C1CCCCC1)N1CCc2ccccc21 3.73%, O=C(O)C1CC=CCC1C(=O)N1CCc2ccccc21 (stereo not drawn) 23.4%, CCN(CC)S(=O)(=O)c1ccc(OCC(=O)NC(=O)Cc2ccccc2)c([N+](=O)[O-])c1 1.51%, C=C(c1ccc(OC)cc1)c1ccc(OC)cc1 13.2%, O=C(c1ccccc1)c1ccc(OCCO)cc1 -4%, CC1(C)CC(=O)C(C=NCCCN2CCOCC2)=C(O)C1 -5.25%, CCc1cc2ccc(OC)cc2nc1SCC(=O)NNC(=O)c1ccco1 -10%, Cc1ccc(NC(=S)N(CCCN2CCOCC2)Cc2ccco2)cc1C -0.03%, COc1ccc(/C=C2/C(=N)N3C(=NC2=O)Sc2cc(S(C)(=O)=O)ccc23)cc1OC -1.27%, CN(C)c1ccc(/C=C2\C(=N)N3C(=NC2=O)Sc2cc(S(C)(=O)=O)ccc23)cc1 -44.5%, O=C(NCc1nnc(SCC(=O)N2CCc3ccccc32)o1)c1ccco1 1.79%, Cc1cccc(NCC(=O)N/N=C\c2c[nH]c3ccccc23)c1 21.4%, Cc1nc(N)sc1C(=O)N/N=C/c1cccnc1 3.64%, Cc1cccc(Nc2ncc3c(n2)CC(c2ccco2)CC3=O)c1 (stereo not drawn) 3.03%, CCC(=O)Nc1ncc2c(n1)CC(c1ccco1)CC2=O (stereo not drawn) 31.8%, Cc1ccc(Nc2ncc3c(n2)CC(c2ccco2)CC3=O)c(C)c1 (stereo not drawn) 18.1%, O=C(CSc1nnnn1-c1ccccc1)Nc1ncc2c(n1)CC(c1ccccc1)CC2=O (stereo not drawn) 2.52%, CC(C(=O)NC1=NCCS1)(C(F)(F)F)C(F)(F)F -4.2%, COc1ccc(CCNC(=O)CCCc2ccccc2)cc1OC 1%, Cc1ccc(C)c(OCC(=O)Nn2c(C)nc3ccccc3c2=O)c1 -5.76%, C=CCn1c(C)c(C(C)=O)c(N2CCCC2)nc1=S 1.72%, C=CCn1c(C)c(C(C)=O)c(N2CCOCC2)nc1=S 5.16%, O=C(NCC1CCCO1)c1ccc2nc(N3CCCCC3)sc2c1 (stereo not drawn) 1.36%, CC(Oc1ccc(Br)cc1)C(=O)Nc1ccncc1 (stereo not drawn) -0.96%, COc1ccc(CNC(=O)c2cc(=O)c3ccccc3o2)cc1 4.03%, O=C(NNc1nc2c(F)cccc2s1)c1cc(=O)c2ccccc2o1 21.6%, O=S(=O)(c1cccc(F)c1)N1CCN(C(=S)NCc2ccccc2)CC1 -4.04%
